40 compounds from PubChem BioAssay (NCATS) can be followed below.

Inconclusive results are not listed. Activity calls are given as the source filed them. Calls follow the shape of the dose curve; as a rule, active = well fitted cell-killing curve with a large enough effect; inconclusive = small, poorly fitted or top-dose-only effect, or effect the other way; inactive = flat fitted curve, though single readings scatter.
% is scaled to controls: 0 for no effect and ±100 for the full control effect; potency is read from the fitted curve at half-maximal effect.

The first experiment concerns CAOV3. Description: Primary qHTS to identify gynecologic anti-cancer compounds using libraries of approved drugs and bioactive compounds (AID 1345084). Also: nearly all actives have a fitted effect of over 55% in size. The conditions noted are these: Gynecologic cancer cell panel viability, ATPlite luminescence, 48 h; series mostly up to 57.5 µM; activity change, negative = cytotoxicity: at the top concentration. An outline of the steps: (§1)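 48 h compound exposure at 37 C, 5% CO2; five-point qHTS. ATPlite luminescence readout of cell ATP.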
As for `C[C@@H]1O[C@@H](O[C@H]2CC[C@@]3(C)C(CC[C@]4(C)C3CC=C3[C@@H]5CC(C)(C)CC[C@]5(C(=O)O[C@@H]5O[C@H](CO)[C@@H](O)[C@H](O)[C@H]5O)CC[C@]34C)[C@]2(C)CO)[C@H](O)[C@H](O[C@@H]2O[C@H](CO)[C@@H](O)[C@H](O)[C@H]2O)[C@H]1O` (stereo partly specified), the activity change, negative = cytotoxicity is -0.291% [at 11.6 µM] (inactive).
For `C[C@H](Nc1cc2c(-c3ccc4c(c3)OCO4)noc2cn1)c1ccccc1`, the “activity change, negative = cytotoxicity” value is -2.75% (inactive).
As to `O=C(N[C@H](Cc1cscn1)C(=O)N[C@@H](CC1CCCCC1)[C@@H](O)[C@@H](O)C1CC1)c1nc2ccccc2[nH]1`, the “activity change, negative = cytotoxicity” value was 0.428% (inactive).
Regarding `O=C(NCCCc1ccccc1)C1CCC(CNS(=O)(=O)c2cccc3nsnc23)CC1` (stereo unspecified), the “activity change, negative = cytotoxicity” value was 11.2% (inactive).
Turning to `CC(C)c1ccc(NC(=O)Cn2cnc3c2c(=O)n(C)c(=O)n3C)cc1`, the “activity change, negative = cytotoxicity” value was 10.9% (inactive).
Consider `C=C1C(=O)OC[C@@H]1C/C=C(\C)CC1CC(C)C(=O)O1` (stereo partly specified), for which the “activity change, negative = cytotoxicity” value is -15.4% (inactive).

Another experiment has as its system CASKI. The experiment is described as above. Particulars: Gynecologic cancer cell panel viability, ATPlite luminescence, 48 h; series mostly up to 57.5 µM; activity change, negative = cytotoxicity: at the top concentration. In a few lines: as §1
Take `C[C@@H]1C[C@H](C)CN(CCC(=O)Nc2ccc(Br)cc2)C1`: the “activity change, negative = cytotoxicity” value was -6.75% (inactive).
In the case of `O=[N+]([O-])c1cn2c(n1)OC[C@@H](OCc1ccc(-c3ccc(OC(F)(F)F)cc3)nc1)C2`, the “activity change, negative = cytotoxicity” value was 6.43% (inactive).
On to `C=C1CCC2[C@](C)(CCC[C@@]2(C)C=O)[C@H]1CC/C(C)=C/CO` (stereo partly specified), for which the “activity change, negative = cytotoxicity” value was -2.33% (inactive).
Turning to `COc1ccc(CCc2nc3cc(-c4c(C)noc4C)ccc3n2CC(C)N2CCOCC2)cc1Cl` (stereo unspecified), the “activity change, negative = cytotoxicity” value is -19.1% (inactive).
With `O=C(NCC(=O)N1CCCC1)Nc1ccc2cnccc2c1`, the “activity change, negative = cytotoxicity” value is -3.53% (inactive).
With `C=C(C)C(=O)O[C@H]1[C@H]2C(=C)C(=O)O[C@@H]2/C=C(\CO)CC/C=C(/C=O)[C@@H]1O`, the “activity change, negative = cytotoxicity” value was 4.32% [at 38.5 µM] (inactive).
The same measure, in the same setting: as for `COc1c(C)cc(NC(=O)c2nn(Cc3ccc(F)cc3)c3c2CN(C(=O)c2ccc[nH]2)C[C@]3(C)C(N)=O)cc1C`, the figure is -0.257% [at 11.6 µM] (inactive).
For `Cc1[nH]c2ccccc2c1CCNCc1ccc(/C=C/C(=O)NO)cc1`, the Potency is 447 nM (active).
As for `O=C(NC1CCC1)c1ccc(C#Cc2cccc(F)c2)nc1`, the “activity change, negative = cytotoxicity” value is -6.6% (inactive).
For `COc1ccc(NC(=O)C2C[C@H](C)CC[C@H]2C(C)C)cc1` (stereo partly specified), the “activity change, negative = cytotoxicity” value is 9.47% (inactive).
As for `COc1cc(OC)c2c(=O)[nH]c(-c3cc(C)c(OCCO)c(C)c3)nc2c1`, the “activity change, negative = cytotoxicity” value is -24.9% (inactive).
Take `CC1(C=O)CCCC2(C)C1CCC13CC(CO)C(CCC12)C3` (stereo unspecified): the “activity change, negative = cytotoxicity” value was -2.42% (inactive).
As for `COc1c2c(nc3occc13)C(CC=C(C)C)(OC)C(O)CC2` (stereo unspecified), the “activity change, negative = cytotoxicity” value was -2.89% [at 38.5 µM] (inactive).
In the case of `Cn1ncnc1[C@@H]1c2n[nH]c(=O)c3cc(F)cc(c23)N[C@H]1c1ccc(F)cc1`, the “activity change, negative = cytotoxicity” value is -0.902% (inactive).
Regarding `O=C(O)c1cccc(-c2ccc(-c3cn(C(=O)N4CCCCC4Cc4ccccc4)nn3)cc2)c1` (stereo unspecified), the “activity change, negative = cytotoxicity” value was -2.62% (inactive).
`Cc1cccc(-c2[nH]ncc2-c2ccc(F)c(-c3cnn(CCO)c3)c2)n1`: the “activity change, negative = cytotoxicity” value is 0.005% (inactive).
Turning to `CC1(C)CCC2(C(=O)OC3OC(COC4OC(CO)C(O)C(O)C4O)C(O)C(O)C3O)CCC3(C)C(=CCC4C5(C)CCC(OC6OCC(O)C(O)C6O)C(C)(C)C5CCC43C)C2C1O` (stereo unspecified), the activity change, negative = cytotoxicity was -6.34% [at 11.6 µM] (inactive).
Consider `CC(=O)O[C@@H]1[C@@H](O)[C@H](O[C@@H]2[C@@H](O)[C@@H](O)[C@H](O[C@H]3[C@H](O[C@H]4[C@H](O[C@H]5CC[C@@]6(C)C(CC[C@]7(C)C6CC=C6[C@@H]8CC(C)(C)CC[C@]8(C(=O)O)CC[C@]67C)[C@]5(C)CO)O[C@H](CO)[C@@H](O)[C@@H]4O)OC[C@@H](O)[C@@H]3O)O[C@H]2C)OC[C@H]1O` (stereo partly specified), for which the activity change, negative = cytotoxicity is 17% [at 11.6 µM] (inactive).
Regarding `CN(C)CC#CCCC(=O)C(O)(c1ccccc1)C1CCC1` (stereo unspecified), the “activity change, negative = cytotoxicity” value was 6% (inactive).
`Cc1cn2c(n1)Cc1ccc(Cl)cc1C(c1ccc(N)cc1)=N2`: the “activity change, negative = cytotoxicity” value was 19.4% (inactive).
On the same count and under the same terms, for `CC1(CO)CC(O)[C@]2(C(=O)O)CCC34CC3(C=CC3[C@]5(C)C(CC[C@]34C)C(C)(CO)[C@@H](O)[C@H](O)[C@@H]5O)C2C1` (stereo partly specified) the value was -3.27% [at 25.3 µM] (inactive).
On the same count and under the same terms, for `CC(=O)O[C@H]1C[C@@](O)(C(C)C)[C@@H]2[C@@H](OC(=O)c3ccc(O)cc3)CC(C)=CC[C@@]12C` the value was 8.99% [at 25.3 µM] (inactive); for `Cc1ccc(C(C)C)c(O[C@@H]2O[C@H](CO)[C@@H](O)[C@H](O)[C@H]2O)c1`, -7.54% [at 38.5 µM] (inactive).
Turning to `O=C1Nc2ccccc2-c2nc3ccccc3c(=O)n2-c2c(O)cccc21`, the “activity change, negative = cytotoxicity” value was 0.735% [at 38.5 µM] (inactive).
Take `COc1ccc(CN2CCN(CCCSc3cc(C(C)(C)C)c(O)c(C(C)(C)C)c3)CC2)c(OC)c1OC`: the activity change, negative = cytotoxicity is -0.531% [at 11.6 µM] (inactive).
Consider `CN(C)c1ccnc2sc3c(=O)n(N4CCCCCC4)cnc3c12`, for which the “activity change, negative = cytotoxicity” value is -6.87% (inactive).
`Cc1c(C(=O)NCc2cccnc2)nn(-c2ccc(Cl)cc2Cl)c1-c1ccc(Cl)cc1`: the “activity change, negative = cytotoxicity” value was -2.14% (inactive).
`CC(C)=CCc1cc2c(cc1O)OC[C@H]1c3ccc(O)cc3O[C@@H]21`: the “activity change, negative = cytotoxicity” value is -4.36% [at 38.5 µM] (inactive).
On to `Cn1cc(-c2ccc(F)c(C(F)(F)F)c2)nc1C1CCN(c2ncnc3[nH]ncc23)CC1`, for which the “activity change, negative = cytotoxicity” value was 0.998% [at 25.3 µM] (inactive).
As to `O=C(O)CCc1nccc2c1[nH]c1ccccc12`, the “activity change, negative = cytotoxicity” value is 14.1% (inactive).
`NS(=O)(=O)c1ccc(N2CCN(CC[C@@H]3OCCc4ccccc43)CC2)cc1`: the “activity change, negative = cytotoxicity” value is 4.59% (inactive).
On to `CC1(C)CC[C@]23CO[C@@]4(CCC5[C@@]6(C)CC[C@H](O[C@@H]7OC[C@H](O[C@@H]8O[C@H](CO)[C@@H](O)[C@H](O)[C@H]8O[C@@H]8OC[C@@H](O)[C@H](O)[C@H]8O)[C@H](O)[C@H]7O)[C@@](C)(CO)C6CC[C@@]5(C)[C@]4(C)CC2=O)[C@@H]3C1` (stereo partly specified), for which the activity change, negative = cytotoxicity was -3.31% [at 11.6 µM] (inactive).
In the case of `Cc1ccc(CNc2ncnc3ccc(-c4ccc(CO)o4)cc23)o1`, the “activity change, negative = cytotoxicity” value is -1.05% (inactive).
Regarding `C/C(=C/CO)CCC1C(C)CCC2C(C)(C)CCCC12C` (stereo unspecified), the “activity change, negative = cytotoxicity” value was 7.63% (inactive).
For the compound `C[C@@H]1O[C@@H](O[C@H]2CC[C@@]3(C)C(CC[C@]4(C)C3CC=C3[C@@H]5CC(C)(C)CC[C@]5(C(=O)O[C@@H]5O[C@H](CO)[C@@H](O)[C@H](O)[C@H]5O)CC[C@]34C)[C@]2(C)CO)[C@H](O)[C@H](O[C@@H]2O[C@H](CO)[C@@H](O)[C@H](O)[C@H]2O)[C@H]1O` (stereo partly specified), the activity change, negative = cytotoxicity is -6.26% [at 11.6 µM] (inactive).
Regarding `C[C@H](Nc1cc2c(-c3ccc4c(c3)OCO4)noc2cn1)c1ccccc1`, the “activity change, negative = cytotoxicity” value is 16.5% (inactive).
Turning to `O=C(N[C@H](Cc1cscn1)C(=O)N[C@@H](CC1CCCCC1)[C@@H](O)[C@@H](O)C1CC1)c1nc2ccccc2[nH]1`, the “activity change, negative = cytotoxicity” value is -21.4% (inactive).
Consider `O=C(NCCCc1ccccc1)C1CCC(CNS(=O)(=O)c2cccc3nsnc23)CC1` (stereo unspecified), for which the “activity change, negative = cytotoxicity” value was -8.7% (inactive).
Regarding `CC(C)c1ccc(NC(=O)Cn2cnc3c2c(=O)n(C)c(=O)n3C)cc1`, the “activity change, negative = cytotoxicity” value was 10.8% (inactive).
In the case of `C=C1C(=O)OC[C@@H]1C/C=C(\C)CC1CC(C)C(=O)O1` (stereo partly specified), the “activity change, negative = cytotoxicity” value is -6.22% (inactive).
